Records with an inconclusive call do not appear. Active and inactive are the calls of the source. Calls follow the shape of the dose curve; as a rule, active = well fitted curve in the direction sought with a large enough effect in the repeat runs; inconclusive = weak or mixed curves; inactive = no such curve, though single readings can be large; an effect the other way counts as inactive or inconclusive.
Experiments:
[1] = qHTS RealTime-Glo MT Cell Viability Assay in HEK293 cells - 16 hour (AID 1224872); also: nearly all actives have a fitted effect of over 50% in size; also: potency is read from the fitted curve at half-maximal effect
Outline: (§1)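 Cells + reagent dispensed (600 cells/well, HEK293) → 5 h at 37 C/5% CO2 → 23 nL compound in DMSO pinned → 40 h at 37 C → luminescence read at 0, 8, 16, 24, 32, 40 h.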

[2] = qHTS RealTime-Glo MT Cell Viability Assay in HepG2 cells - 8 hour (AID 1224873); also: nearly all actives have a fitted effect of over 55% in size
Outline: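 HepG2 cells (600/well) mixed with RealTime-Glo MT reagent, settled 5 h at 37 C/5% CO2 before compound addition. Nonlytic NanoLuc luminescence from viable-cell prosubstrate reduction read repeatedly during 40 h treatment at 37 C.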

[3] = A CellTox Green Cytotoxicity Assay to monitor cytotoxicity in HEK293 cells - 24 hour (AID 1224875); also: nearly all actives have a fitted effect of over 45% in size; also: potency is read from the fitted curve at half-maximal effect
Outline: (§2)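 Seeding of HEK293 cells together with cytotoxicity dye preceded a 5 h incubation at 37 C/5% CO2. Test compounds in DMSO were then added and fluorescence monitored across 40 h.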

[4] = A CellTox Green Cytotoxicity Assay to monitor cytotoxicity in HepG2 cells - 16 hour (AID 1224876); also: nearly all actives have a fitted effect of over 45% in size; also: potency is read from the fitted curve at half-maximal effect
Outline: (§3)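 Nonlytic assay: viable cells exclude the dye, so fluorescence scales with cell death. HepG2 at 600 cells/well, compounds added after 5 h, signal read across 40 h.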

[5] = qHTS RealTime-Glo MT Cell Viability Assay in HepG2 cells - 32 hour (AID 1224877); also: nearly all actives have a fitted effect of over 55% in size; also: potency is read from the fitted curve at half-maximal effect
Outline: (§4)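 Real-time, nonlytic viability: 600 HepG2 cells/well mixed with NanoLuc enzyme plus prosubstrate; 5 h settle, compound (DMSO) added by pintool; luminescence monitored over 40 h at 37 C.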

[6] = A CellTox Green Cytotoxicity Assay to monitor cytotoxicity in HepG2 cells - 24 hour (AID 1224878); also: nearly all actives have a fitted effect of over 45% in size; also: potency is read from the fitted curve at half-maximal effect
Outline: as §3

[7] = A CellTox Green Cytotoxicity Assay to monitor cytotoxicity in HepG2 cells - 40 hour (AID 1224879); also: nearly all actives have a fitted effect of over 40% in size; also: potency is read from the fitted curve at half-maximal effect
Outline: as §3

[8] = A CellTox Green Cytotoxicity Assay to monitor cytotoxicity in HEK293 cells - 32 hour (AID 1224881); also: nearly all actives have a fitted effect of over 40% in size; also: potency is read from the fitted curve at half-maximal effect
Outline: as §2

[9] = A CellTox Green Cytotoxicity Assay to monitor cytotoxicity in HepG2 cells - 0 hour (AID 1224882); also: nearly all actives have a fitted effect of over 35% in size
Outline: as §3

[10] = A CellTox Green Cytotoxicity Assay to monitor cytotoxicity in HepG2 cells - 32 hour (AID 1224883); also: nearly all actives have a fitted effect of over 50% in size; also: potency is read from the fitted curve at half-maximal effect
Outline: as §3

[11] = A CellTox Green Cytotoxicity Assay to monitor cytotoxicity in HEK293 cells - 8 hour (AID 1224884); also: nearly all actives have a fitted effect of over 35% in size; also: potency is read from the fitted curve at half-maximal effect
Outline: as §2

[12] = qHTS RealTime-Glo MT Cell Viability Assay in HEK293 cells - 8 hour (AID 1224887); also: nearly all actives have a fitted effect of over 50% in size; also: potency is read from the fitted curve at half-maximal effect
Outline: (§5)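 Tox21 screen in HEK293 using RealTime-Glo MT chemistry, with cells and reagent co-dispensed. Luminescence proportional to viable cell number was captured at intervals during 40 h compound exposure at 37 C.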

[13] = A CellTox Green Cytotoxicity Assay to monitor cytotoxicity in HEK293 cells - 16 hour (AID 1224888); also: nearly all actives have a fitted effect of over 35% in size; also: potency is read from the fitted curve at half-maximal effect
Outline: as §2

[14] = qHTS RealTime-Glo MT Cell Viability Assay in HepG2 cells - 0 hour (AID 1224889); also: nearly all actives have a fitted effect of over 50% in size; also: potency is read from the fitted curve at half-maximal effect
Outline: as §4

[15] = A CellTox Green Cytotoxicity Assay to monitor cytotoxicity in HepG2 cells - 8 hour (AID 1224890); also: nearly all actives have a fitted effect of over 45% in size; also: potency is read from the fitted curve at half-maximal effect
Outline: as §3

[16] = qHTS RealTime-Glo MT Cell Viability Assay in HepG2 cells - 16 hour (AID 1224885); also: nearly all actives have a fitted effect of over 50% in size
Outline: as §4

[17] = qHTS RealTime-Glo MT Cell Viability Assay in HEK293 cells - 24 hour (AID 1224886); also: nearly all actives have a fitted effect of over 50% in size; also: potency is read from the fitted curve at half-maximal effect
Outline: as §1

[18] = qHTS RealTime-Glo MT Cell Viability Assay in HEK293 cells - 40 hour (AID 1224874); details: RealTime-Glo luminescence; max response: hits give low values
Outline: as §5

[19] = qHTS RealTime-Glo MT Cell Viability Assay in HEK293 cells - 0 hour (AID 1224880)
Outline: as §5

Measured: Potency

COc1cc(-c2ccc(N=C=O)c(OC)c2)ccc1N=C=O
not listed: [16] | [17] | [18] | [19]
inactive: all other assays above

CCCC(C)c1ccccc1O (configuration not stated)
active: [8] 49 µM
inactive: [1] | [2] | [5] | [9] | [16] | [17] | [12] | [14]

CCOC(=O)O[C@]1(C(=O)OCCl)CC[C@H]2[C@@H]3CCC4=CC(=O)C=C[C@]4(C)[C@H]3[C@@H](O)C[C@@]21C
active: [14] 3.38 µM
not listed: [16] | [17] | [18] | [19]
inactive: all other assays above

CCCCCCCCCCCC(=O)NCCCN(C)C
active: [1] 49 µM | [18] 34.7 µM | [3] 54.9 µM | [4] 43.6 µM | [5] 38.9 µM | [6] 34.7 µM | [7] 30.9 µM | [8] 54.9 µM | [10] 24.5 µM | [11] 54.9 µM | [17] 43.6 µM | [12] 49 µM | [13] 54.9 µM | [15] 54.9 µM
inactive: [9] | [14]

CSc1ccc2c(c1)C(N1CCN(C)CC1)Cc1ccccc1S2 (configuration not stated)
active: [4] 26.8 µM | [5] 23.9 µM | [6] 23.9 µM | [7] 23.9 µM | [10] 23.9 µM
inactive: [1] | [2] | [9] | [11] | [12] | [13]

CCc1cc(SCc2sc(-c3ccc(C(F)(F)F)cc3)nc2CN2CCN(c3ccc(OC)cc3)CC2)ccc1OCC(=O)O
inactive: [2] | [4] | [6] | [19] | [9] | [11] | [13] | [14] | [15]
active: [1] 19.5 µM | [18] 19.5 µM | [17] 21.9 µM

N#CSc1ccc(N)c([N+](=O)[O-])c1
active: [1] 43.9 µM
not listed: [7] | [10] | [12] | [17] | [18]
inactive: all other assays above

— PubChem BioAssay (Tox21)
